Results filed as inconclusive are left out. The source made the active and inactive calls. Calls come from the whole dose curve; as a rule, active = well fitted curve in the direction sought with a large enough effect; inconclusive = small, poorly fitted or top-dose-only effect, or another doubt; inactive = no such curve, though single readings can be large or run the other way.

These results are taken from PubChem BioAssay (NCATS).
% is set by controls: 0 for no effect and ±100 for the full control effect.

The target in this assay is Ferritin light chain (Equus caballus) (UniProt P02791). The assay can be described thus: qHTS Validation Assay for Identification of Novel General Anesthetics (AID 2323). The following applies: horse apoferritin, anesthetic-site fluorescent probe displacement; series mostly up to 76.9 µM; activity change, negative = inhibition: at the top concentration. The text has this: Source: NIH Chemical Genomics Center [NCGC]
Chain of Ferritin light chain (Equus caballus) (P02791 2-175 limits assumed): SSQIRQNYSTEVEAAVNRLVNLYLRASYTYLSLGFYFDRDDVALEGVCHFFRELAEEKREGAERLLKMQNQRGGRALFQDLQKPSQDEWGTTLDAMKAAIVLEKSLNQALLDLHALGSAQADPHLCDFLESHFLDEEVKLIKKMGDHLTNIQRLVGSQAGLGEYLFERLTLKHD
Assay Submitter: Roderic Eckenhoff, University of Pennsylvania
Screening Center PI: Christopher P. Austin, NIH
Probe Development: NIH Chemical Genomics Center [NCGC]
Anesthetic development has remained a largely empirical process. There are growing concerns about the cognitive effects of known general anesthetics and acceleration of the onset of neurodegenerative disease. The compounds' toxicity and multiple specific binding targets in the mammalian brain [4] has made them less attractive as drug leads. In this assay, a GABAergic mimetic model system, apoferritin and a profluorescent 1-aminoanthracene ligand (1-AMA), was used to construct a competitive binding assay for identification of novel general anesthetics. The assay was validated for 1-AMA using other known anesthetics, such as isoflurane (CID:3763) and propofol (CID: 4943), [6].
[1] S.L. Bianchi, T. Tran, C. Liu, S. Lin, Y. Li, J.M. Keller, R.G. Eckenhoff, and M.F. Eckenhoff, Brain and behavior changes in 12-month-old Tg2576 and nontransgenic mice exposed to anesthetics. Neurobiol Aging 29 (2008) 1002-10.
[2] Z. Xie, Y. Dong, U. Maeda, R.D. Moir, W. Xia, D.J. Culley, G. Crosby, and R.E. Tanzi, The inhalation anesthetic isoflurane induces a vicious cycle of apoptosis and amyloid beta-protein accumulation. J Neurosci 27 (2007) 1247-54.
[3] P. Honegger, and J.M. Matthieu, Selective toxicity of the general anesthetic propofol for GABAergic neurons in rat brain cell cultures. J Neurosci Res 45 (1996) 631-6.
[4] M.F. Eckenhoff, K. Chan, and R.G. Eckenhoff, Multiple specific binding targets for inhaled anesthetics in the mammalian brain. J Pharmacol Exp Ther 300 (2002) 172-9.
[5] C.A. Butts, J. Xi, G. Brannigan, A.A. Saad, S.P. Venkatachalan, R.A. Pearce, M.L. Klein, R.G. Eckenhoff, and I.J. Dmochowski, Identification of a fluorescent general anesthetic, 1-aminoanthracene. Proc Natl Acad Sci U S A 106 (2009) 6501-6.
[6] W.A. Lea, J. Xi, A. Jadhav, L. Lu, C.P. Austin, A. Simeonov, and R.G. Eckenhoff, A high-throughput approach for identification of novel general anesthetics. PLoS One 4 (2009) e7150.
Three uL of reagents (free 1-AMA (50% saturated solution of 1-aminoanthracene
in PBS) in columns 3, 4 as negative control and 1-AMA/apoferritin mixture (10 uM horse-spleen apoferritin in 50% saturated 1-aminoanthracene in PBS) in columns 1, 2, 5-48) was dispensed into 1536-well Greiner black assay plates. Compounds (23 nL) were transferred via Kalypsys pintool equipped with 1,536-pin array (10 nL slotted pins, V&P Scientific, San Diego, CA). Titration of the positive control, propofol, were delivered via pin transfer from separate control plates to the 2nd column of each assay plate. The starting concentration of the control, dissolved in DMSO, was at 160 mM, followed by two-fold dilution points in duplicate, for a total of 16 concentrations. The plates were incubated for 10 min at room temperature, and then read on an EnVision HTS multilabel reader (Perkin-Elmer, Waltham, MA) (end point read, 3 min/plate) using Fura2 BFP excitation filter (380 nm, bandwidth 10 nm) and fluorescein emission filter (535 nm, bandwidth 25 nm) set. A LANCE/DELFIA dichroic mirror with a cutoff wavelength at 400 nm was used to maximize signal accuracy and strength. Vehicle-only plates, with DMSO being pin-transferred to the entire column 5-48 compound area, were inserted uniformly at the beginning and the end of each library in order to monitor for and record any shifts in the background. Activity was computed as the normalized fluorescence response relative to free 1-AMA and 1-AMA/apoferritin complex values. Concentration-effect relationships were derived by using curve fitting algorithms developed in-house (http://ncgc.nih.gov/pub/openhts/). A four parameter Hill equation was fitted to the concentration-response data by minimizing the residual error between the modeled and observed responses.
For orientation: Quantitative high-throughput screening tests each substance at several concentrations.
Turning to `C1CCC(N=C(NC23CC4CC(CC(C4)C2)C3)N2CCOCC2)CC1`, the “activity change, negative = inhibition” value is -6.55% (inactive). With `Cn1cnc2c(NC3CCCC3)ncnc21`, the “activity change, negative = inhibition” value is -7.81% (inactive). With `COc1cc2c(cc1C(F)(F)F)N(C(=O)Nc1cc(F)cc(-c3cccnc3)c1)CC2`, the “activity change, negative = inhibition” value is 209% (inactive). Next, `COc1ccccc1NC(=O)Nc1nc(-c2cccnc2)nc2ccccc12`: -3.72% (inactive); `Cc1cccc(/C=C/c2ccccc2)n1`: 3.09% (inactive); `S=C(Nc1ccccc1)Nc1nccs1`: -10.9% (inactive). As for `CN(C)CCCCSC(=N)N`, the figure is -1.91% (inactive); as for `COc1[nH]c2ccc(F)cc2c1C(=O)OCC1CCN(CCNS(C)(=O)=O)CC1`, -5.48% (inactive). Next, `Cc1ccc(OCC(O)C(C)NC(C)C)c2c1CCC2` (stereo unspecified): 3.89% (inactive). For the molecule `O=C(O)c1cc(=O)c2ccc(Cl)cc2[nH]1`, the “activity change, negative = inhibition” value is -7.14% (inactive). `O=C(OCCN1CCCCC1)c1c[nH]c2ccccc12`: the “activity change, negative = inhibition” value is -10% (inactive). As for `Cc1cccc(C)c1NC(=O)C[N+](C)(C)C`, the figure is -2.83% (inactive); as for `COC(=O)c1c(-c2cc(OC)c(OC)c(OC)c2)c2ccnc(OCc3ncccn3)c2c(=O)n1Cc1ccnc(C)c1`, -14% (inactive).

Take `O=C(Nc1cc(C(=O)Nc2ccc(S(=O)(=O)O)cc2S(=O)(=O)O)cc(C(=O)Nc2ccc(S(=O)(=O)O)cc2S(=O)(=O)O)c1)Nc1cc(C(=O)Nc2ccc(S(=O)(=O)O)cc2S(=O)(=O)O)cc(C(=O)Nc2ccc(S(=O)(=O)O)cc2S(=O)(=O)O)c1`: the “activity change, negative = inhibition” value was 0.429% (inactive).

With `NCCNS(=O)(=O)c1cccc2cnccc12`, the “activity change, negative = inhibition” value was -2.26% (inactive). Consider `NC(CCC(=O)NCS(=O)(=O)O)C(=O)O` (stereo unspecified), for which the “activity change, negative = inhibition” value was 9.15% (inactive).
